# Target: T1, mv4Int (369 aa integrase) (Lactobacillus delbrueckii bacteriophage …)
# T1 chain: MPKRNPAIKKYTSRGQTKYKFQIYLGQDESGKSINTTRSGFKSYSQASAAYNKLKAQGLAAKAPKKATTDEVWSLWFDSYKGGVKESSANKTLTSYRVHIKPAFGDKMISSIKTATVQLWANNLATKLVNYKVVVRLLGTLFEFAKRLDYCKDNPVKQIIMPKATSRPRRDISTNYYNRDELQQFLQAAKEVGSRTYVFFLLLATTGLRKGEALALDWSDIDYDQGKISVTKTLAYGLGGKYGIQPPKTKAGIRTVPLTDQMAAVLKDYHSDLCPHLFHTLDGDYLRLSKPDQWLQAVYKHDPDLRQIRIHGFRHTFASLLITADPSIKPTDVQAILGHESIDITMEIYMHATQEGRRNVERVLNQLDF
# Experiment: cleavage_in_vitro; recombination with attP sharing same overlap
# Conditions: tags: expressed from pET15b; label: Cy3; dsDNA, one strand shown
sequence,measurement,value
TCAAATAAGGTTTTCTCCTTAATAAGGTCAAATGGTATC,binding signal,15 fold decrease vs WT

# From patent US20250354175, “ATTP MV4-DERIVED SITE-SPECIFIC RECOMBINATION AND ITS USE FOR INTEGRATION OF SEQUENCE OF INTEREST” (INSTITUT NATIONAL DE RECHERCHE POUR L'AGRICULTURE, …, published 2025)
